Unmarked numbers belong to inactive results. How the calls were made is not given here.

The test in a line: Pseudomonas biofilm growth suppression – PAO1 strain, BacTiter-Glo luminescence, LB-PBS, primary screen (AID 1144). As to conditions: P. aeruginosa PAO1 biofilm, 12 h, higher = more signal.
On to `COc1ccc([Si](C)(C)[C@@H]2[C@@H](CCO)O[C@]3(C(=O)N(Cc4ccc(NC(C)=O)cc4)c4ccccc43)[C@H]2C)cc1`, for which the z-score is 0.525.
Take `CCCCC(=C=CC[C@H](O)c1ccccc1OCCO)C[C@H](O)COCc1ccccc1`: the z-score was 1.44.
Consider `COC(=O)[C@H]1COC(c2ccc(OCCCO)cc2)=N1`, for which the z-score was -0.767.
Turning to `CC(C)C[C@@H]1NC(=O)[C@H]2C[C@@H](C(=O)NCCCCCCN(C)C)[C@@H](c3cccc(OCCO)c3)N2C1=O`, the z-score was -0.402.
For the compound `O=C1O[C@@H](c2ccccc2)[C@@H](c2ccccc2)N2[C@@H](c3ccccc3OCCO)[C@]3(C(=O)Nc4ccc(C#CCCO)cc43)[C@@H](C(=O)O)[C@H]12`, the z-score is -0.923.
The figure for `CC(C)NC(=O)[C@@]1(C)c2ccccc2C(=O)N(Cc2cc(F)cc(C(F)(F)F)c2)[C@H]1c1ccc(CO)cc1` is -0.699; for `O=C1O[C@@H](c2ccccc2)[C@@H](c2ccccc2)N2[C@@H](c3ccc(OCCO)cc3)[C@]3(C(=O)Nc4ccccc43)[C@@H](C(=O)N3CCN(c4ncccn4)CC3)[C@H]12` it is 0.349.
The figure for `CCc1cc2c(nc1CC)CCN(CCC(C)=NOC[C@@H](O)[C@H]1O[C@@H]3OC(C)(C)O[C@@H]3[C@H]1O)C2` is -0.319; for `C=CC[C@@H]1C=C[C@H](ON=C(C)CCN2CCc3nc(CC)c(CC)cc3C2)[C@@H](CO)O1` it is 0.983; for `CN(C)CCCNC(=O)[C@@H]1c2ccccc2C(=O)N(Cc2cc(F)cc(C(F)(F)F)c2)[C@H]1c1ccc(CO)cc1` it is -0.101.

For the origin of these results see PubChem BioAssay.
